# Data from PubChem BioAssay (NCI).
# The panel holds about 83,000 compounds, 20% with a hit somewhere; the sample as a whole holds those more often.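 Plates (96-well) were seeded with cells, treated with compound at one concentration, and incubated for 48 hours before percent growth was determined.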 Unmarked numbers belong to inactive results. Active and inactive are the calls of the source. Rule for the calls: active = growth percent below 10; inactive = the rest.
# Tests used:
# Assay in all cases: NCI-60 one-dose screen, 48 h (100 = growth as untreated, 0 = no growth, -100 = all killed)
# NCI-H23 lung = conditions: 10 µM unless noted
# NCI-H226 lung = conditions: 10 µM unless noted
# NCI-H322M lung = conditions: 10 µM unless noted
# NCI-H460 lung = conditions: 10 µM unless noted
# NCI-H522 lung = conditions: 10 µM
# A549/ATCC NSCLC = conditions: 10 µM unless noted
# 786-0 renal = conditions: 10 µM unless noted
# HOP-92 NSCLC = conditions: 10 µM
# COLO 205 colon = conditions: 10 µM unless noted
SMILES,growth (NCI-H23 lung) [%],growth (NCI-H226 lung),growth (NCI-H322M lung) [%],growth (NCI-H460 lung) [%],growth (NCI-H522 lung),growth (A549/ATCC NSCLC) [%],growth (786-0 renal) [%],growth (HOP-92 NSCLC) [%],growth (COLO 205 colon) [%]
COc1nc(OC)nc(-c2cc(C(=O)c3ccc(Br)cc3)n3cc(C)cc(C)c23)n1,48.1,34.3%,81.8,34.8,57.7%,51.3,12,,
O=c1[nH]c(=S)[nH]c(O)c1/C=C1\C=Nc2ccccc21,82.5,90.5%,110,79.5,91.5%,,107,54.2,78.8
O=S(=O)(O)CCI,102,95.9%,101,104,103%,114,106,,111
CCOC(=O)C1=C(C(F)(F)F)NC(=O)NC1CN1C(=O)c2ccccc2C1=O (configuration not stated),99.3,111%,107,112,115%,115,104,,116
CC(=O)Nc1nc(C)c(C(=O)NNC(=O)Nc2ccccc2)s1,102,7.19% (active),120,108,64.5%,99.1,110,,105
Cc1c(Cc2ccccc2)c(=O)oc2c(C)c(OCC(=O)n3nc(C#N)cc3N)ccc12,96.5,96.2%,93.6,106,79.4%,106,97,,107
CCOC(=O)CCCCCCCCC(=O)OCC,96.3,103%,97.6,108,105%,107,106,,108
COc1ccc(/C=C2\SC(=O)N(Cc3cc(=O)oc4ccc(OC)cc34)C2=O)cc1,71.6,67.9%,84.9,94.1,77.9%,96.4,83.9,,111
O=C(NCCNCCO)c1cc([N+](=O)[O-])cc([N+](=O)[O-])c1O,103,97.7%,103,104,91.9%,100,104,,110
NC(=O)c1c(Nc2ccccc2)nn2cc(-c3nc4ccccc4s3)c(N)nc12,95.2,85.5%,103,98.6,91.4%,105,109,,106
Clc1ccc(N/N=C(/c2ccccc2)c2ccccn2)nc1,29.7,27.1%,39.8,28.8,60.8%,32,37.6,,25
CCCCCSc1ccc2nc(NC(=O)OCC)sc2c1,18.5,21.7%,41.3,10.5,20.8%,34.6,33.6,,
COc1ccc(C(O)(c2ccccc2)C(C(=O)O)c2ccccc2)cc1 (configuration not stated),102,106%,105,116,98.5%,,103,63,111
COc1cc2cc3cc4cc(OC)c(OC)cc4c(C)[n+]3cc2cc1OC (tested in a mixture with another compound),89,80%,89.8,89.1,56.4%,,66.5,143,111
COC(=O)/C=C/c1cc(O)c2oc(-c3ccc(O)c(O)c3)c(C(=O)OC)c2c1,30.4,18.2%,48.7,29.1,-0.902% (active),57.2,44.2,,
